# Laboratory results taken from paper PMC7862700, “An all-to-all approach to the identification of sequence-specific readers for epigenetic DNA modifications on cytosine”.
# How the values were obtained:
# Assay in all cases: DAPPL (digital affinity profiling via proximity ligation, sequencing); 10 mM Tris-HCl pH 7.5, 50 mM NaCl, 1 mM DTT, 4% glycerol, room temperature, 30 min; GST-TFs on glutathione beads, 16-mer random dsDNA library, 0.1% formaldehyde crosslink after washing; high values mean tight binding
# FEV = target: T1, FEV (Homo sapiens, UniProt Q99581 1-238); details: protein: recombinant; tags: N-terminal GST; dsDNA, one strand shown
# T1 sequence: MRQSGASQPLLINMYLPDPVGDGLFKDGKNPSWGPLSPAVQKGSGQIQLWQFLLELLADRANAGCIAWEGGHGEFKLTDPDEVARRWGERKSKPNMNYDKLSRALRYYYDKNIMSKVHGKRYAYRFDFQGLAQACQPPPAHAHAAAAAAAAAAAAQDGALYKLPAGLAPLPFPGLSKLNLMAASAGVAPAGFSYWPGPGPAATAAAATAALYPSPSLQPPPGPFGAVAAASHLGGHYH
# Method in brief: (§1)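 Pools of DNA-barcoded human transcription factors, expressed in yeast as GST fusions on glutathione beads and combined with a tag-only sample, were incubated with 200 nmole of a 16-mer random double-stranded DNA library. Incubation took 30 min at room temperature in Tris/NaCl/DTT/glycerol buffer and was followed by washing, 0.1% formaldehyde crosslinking, proximity ligation (BsaI/T4 ligase, 1 h, 37 °C), PCR amplification and sequencing on an Illumina NextSeq500. Binding signal is the ratio of a hexamer's read frequency for a factor to its frequency for the tag-only sample.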
# ETV5 = ETV5 (Homo sapiens, UniProt P41161 1-510); details: protein: recombinant; tags: N-terminal GST; dsDNA, one strand shown
# Method in brief: as §1
# HSF1 = HSF1 (Homo sapiens, UniProt Q00613 1-529); details: protein: recombinant; tags: N-terminal GST; chain copies: 3; dsDNA, one strand shown
# Method in brief: as §1
# SPIC = target: T2, SPIC (Homo sapiens, UniProt Q8N5J4 1-248); details: protein: recombinant; tags: N-terminal GST; dsDNA, one strand shown
# T2 sequence: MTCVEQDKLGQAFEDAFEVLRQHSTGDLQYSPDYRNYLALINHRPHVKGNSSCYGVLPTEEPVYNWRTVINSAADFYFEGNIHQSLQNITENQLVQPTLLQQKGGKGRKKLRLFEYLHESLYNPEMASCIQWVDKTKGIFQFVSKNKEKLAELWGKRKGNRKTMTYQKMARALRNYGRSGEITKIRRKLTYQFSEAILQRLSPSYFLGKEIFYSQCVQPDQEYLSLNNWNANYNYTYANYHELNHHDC
# Method in brief: as §1
# ELF4 = ELF4 (Homo sapiens, UniProt Q99607 1-663); details: protein: recombinant; tags: N-terminal GST; dsDNA, one strand shown
# Method in brief: as §1
# ELK4 = target: T3, ELK4 (Homo sapiens, UniProt P28324-2 1-405); details: protein: recombinant; tags: N-terminal GST; dsDNA, one strand shown
# T3 sequence: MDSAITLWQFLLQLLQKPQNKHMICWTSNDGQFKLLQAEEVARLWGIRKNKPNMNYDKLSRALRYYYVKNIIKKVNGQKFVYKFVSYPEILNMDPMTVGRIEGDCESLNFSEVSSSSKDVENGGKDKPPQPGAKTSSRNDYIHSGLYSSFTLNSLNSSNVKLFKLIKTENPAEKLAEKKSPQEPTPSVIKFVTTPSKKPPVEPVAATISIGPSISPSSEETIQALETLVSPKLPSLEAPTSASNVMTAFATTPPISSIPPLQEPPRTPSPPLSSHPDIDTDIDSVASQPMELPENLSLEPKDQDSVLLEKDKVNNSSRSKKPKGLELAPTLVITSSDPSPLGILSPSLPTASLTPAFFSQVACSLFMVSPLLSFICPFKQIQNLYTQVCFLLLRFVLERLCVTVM
# Method in brief: as §1
# ETV2 = target: T4, ETV2 (Homo sapiens, UniProt O00321 1-342); details: protein: recombinant; tags: N-terminal GST; dsDNA, one strand shown
# T4 sequence: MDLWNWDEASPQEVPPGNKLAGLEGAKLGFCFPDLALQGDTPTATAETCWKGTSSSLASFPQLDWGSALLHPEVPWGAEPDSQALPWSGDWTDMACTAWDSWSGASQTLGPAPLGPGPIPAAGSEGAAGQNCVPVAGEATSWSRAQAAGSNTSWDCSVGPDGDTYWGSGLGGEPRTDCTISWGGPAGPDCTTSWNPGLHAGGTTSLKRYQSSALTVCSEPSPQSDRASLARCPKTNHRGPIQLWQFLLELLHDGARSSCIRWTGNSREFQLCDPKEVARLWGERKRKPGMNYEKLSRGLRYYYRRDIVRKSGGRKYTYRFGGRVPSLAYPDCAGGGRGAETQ
# Method in brief: as §1
# ELF3 = target: T5, ELF3 (Homo sapiens, UniProt P78545 1-371); details: protein: recombinant; tags: N-terminal GST; dsDNA, one strand shown
# T5 sequence: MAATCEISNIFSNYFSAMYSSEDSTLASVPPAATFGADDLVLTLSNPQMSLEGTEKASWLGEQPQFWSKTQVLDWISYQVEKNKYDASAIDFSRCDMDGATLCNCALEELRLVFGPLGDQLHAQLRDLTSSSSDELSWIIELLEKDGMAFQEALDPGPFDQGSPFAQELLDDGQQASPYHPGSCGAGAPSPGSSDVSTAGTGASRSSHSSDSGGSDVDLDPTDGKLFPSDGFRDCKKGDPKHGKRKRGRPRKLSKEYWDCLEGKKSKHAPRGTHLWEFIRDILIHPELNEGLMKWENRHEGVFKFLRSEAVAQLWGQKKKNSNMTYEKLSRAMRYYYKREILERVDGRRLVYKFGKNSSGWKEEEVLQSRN
# Method in brief: as §1
# CRX = CRX (Homo sapiens, UniProt O43186 1-299); details: protein: recombinant; tags: N-terminal GST; dsDNA, one strand shown
# Method in brief: as §1
# ETV1 = ETV1 (Homo sapiens, UniProt P50549 1-477); details: protein: recombinant; tags: N-terminal GST; dsDNA, one strand shown
# Method in brief: as §1
# ERF = target: T6, ERF (Homo sapiens, UniProt P50548 1-548); details: protein: recombinant; tags: N-terminal GST; dsDNA, one strand shown
# T6 sequence: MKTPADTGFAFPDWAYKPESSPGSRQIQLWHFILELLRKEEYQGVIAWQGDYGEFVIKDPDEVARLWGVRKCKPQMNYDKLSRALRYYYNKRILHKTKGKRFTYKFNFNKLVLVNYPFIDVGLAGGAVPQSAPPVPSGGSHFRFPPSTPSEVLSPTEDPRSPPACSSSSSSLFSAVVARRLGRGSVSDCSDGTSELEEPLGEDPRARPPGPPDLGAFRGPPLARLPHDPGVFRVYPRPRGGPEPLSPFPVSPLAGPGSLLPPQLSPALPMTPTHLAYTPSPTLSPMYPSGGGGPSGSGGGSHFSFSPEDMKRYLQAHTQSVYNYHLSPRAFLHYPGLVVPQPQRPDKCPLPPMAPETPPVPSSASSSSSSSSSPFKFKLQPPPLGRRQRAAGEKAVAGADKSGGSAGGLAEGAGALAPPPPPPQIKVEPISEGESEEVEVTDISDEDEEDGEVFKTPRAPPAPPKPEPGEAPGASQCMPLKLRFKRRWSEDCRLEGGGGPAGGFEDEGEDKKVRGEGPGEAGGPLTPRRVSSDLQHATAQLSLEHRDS
# Method in brief: as §1
# ETV3L = target: T7, ETV3L (Homo sapiens, UniProt Q6ZN32 1-361); details: protein: recombinant; tags: N-terminal GST; dsDNA, one strand shown
# T7 sequence: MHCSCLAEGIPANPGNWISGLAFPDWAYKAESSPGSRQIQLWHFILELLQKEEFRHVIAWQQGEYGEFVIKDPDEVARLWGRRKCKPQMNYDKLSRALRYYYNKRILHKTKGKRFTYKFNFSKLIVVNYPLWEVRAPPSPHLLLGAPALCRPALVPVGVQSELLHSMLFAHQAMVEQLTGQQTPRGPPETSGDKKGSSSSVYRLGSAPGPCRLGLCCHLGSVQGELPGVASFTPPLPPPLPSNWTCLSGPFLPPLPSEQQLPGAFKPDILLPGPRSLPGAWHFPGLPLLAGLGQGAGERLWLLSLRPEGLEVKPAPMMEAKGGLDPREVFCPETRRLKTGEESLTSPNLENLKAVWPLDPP
# Method in brief: as §1
# ETS2 = target: T8, ETS2 (Homo sapiens, UniProt P15036 1-469); details: protein: recombinant; tags: N-terminal GST; dsDNA, one strand shown
# T8 sequence: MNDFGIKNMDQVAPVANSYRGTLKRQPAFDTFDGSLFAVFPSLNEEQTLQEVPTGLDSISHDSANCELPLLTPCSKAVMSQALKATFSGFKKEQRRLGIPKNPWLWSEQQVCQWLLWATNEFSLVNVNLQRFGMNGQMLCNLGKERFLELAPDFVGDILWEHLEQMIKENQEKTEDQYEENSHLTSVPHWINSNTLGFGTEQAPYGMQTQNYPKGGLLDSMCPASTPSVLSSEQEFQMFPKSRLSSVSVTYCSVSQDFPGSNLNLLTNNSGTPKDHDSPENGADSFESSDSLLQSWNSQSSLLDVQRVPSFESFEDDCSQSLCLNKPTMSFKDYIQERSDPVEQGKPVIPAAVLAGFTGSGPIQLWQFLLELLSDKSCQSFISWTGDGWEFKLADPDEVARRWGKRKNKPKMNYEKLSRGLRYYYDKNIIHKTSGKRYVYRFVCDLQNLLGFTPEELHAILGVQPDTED
# Method in brief: as §1
# SPDEF = target: T9, SPDEF (Homo sapiens, UniProt O95238 1-335); details: protein: recombinant; tags: N-terminal GST; dsDNA, one strand shown
# T9 sequence: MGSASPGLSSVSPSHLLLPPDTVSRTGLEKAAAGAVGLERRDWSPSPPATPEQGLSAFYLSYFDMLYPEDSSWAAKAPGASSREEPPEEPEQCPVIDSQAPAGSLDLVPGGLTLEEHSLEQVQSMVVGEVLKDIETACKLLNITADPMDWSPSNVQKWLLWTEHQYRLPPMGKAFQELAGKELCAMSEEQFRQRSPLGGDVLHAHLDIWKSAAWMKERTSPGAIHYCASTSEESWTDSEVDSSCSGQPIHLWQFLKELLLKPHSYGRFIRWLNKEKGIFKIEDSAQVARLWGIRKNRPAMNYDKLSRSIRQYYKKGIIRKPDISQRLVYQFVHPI
# Method in brief: as §1
# ETV7 = target: T10, ETV7 (Homo sapiens, UniProt Q9Y603 1-341); details: protein: recombinant; tags: N-terminal GST; dsDNA, one strand shown
# T10 sequence: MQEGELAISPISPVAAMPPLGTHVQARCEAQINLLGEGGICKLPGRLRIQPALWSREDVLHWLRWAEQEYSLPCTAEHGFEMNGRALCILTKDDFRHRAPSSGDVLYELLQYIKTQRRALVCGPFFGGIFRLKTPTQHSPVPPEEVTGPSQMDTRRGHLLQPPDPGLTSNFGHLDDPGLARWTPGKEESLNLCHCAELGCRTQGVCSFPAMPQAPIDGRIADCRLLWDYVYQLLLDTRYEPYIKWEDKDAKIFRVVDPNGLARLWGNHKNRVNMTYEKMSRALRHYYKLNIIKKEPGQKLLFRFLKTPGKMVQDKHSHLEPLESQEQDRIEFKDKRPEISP
# Method in brief: as §1
# ELF5 = target: T11, ELF5 (Homo sapiens, UniProt Q9UKW6-2 1-255); details: protein: recombinant; tags: N-terminal GST; dsDNA, one strand shown
# T11 sequence: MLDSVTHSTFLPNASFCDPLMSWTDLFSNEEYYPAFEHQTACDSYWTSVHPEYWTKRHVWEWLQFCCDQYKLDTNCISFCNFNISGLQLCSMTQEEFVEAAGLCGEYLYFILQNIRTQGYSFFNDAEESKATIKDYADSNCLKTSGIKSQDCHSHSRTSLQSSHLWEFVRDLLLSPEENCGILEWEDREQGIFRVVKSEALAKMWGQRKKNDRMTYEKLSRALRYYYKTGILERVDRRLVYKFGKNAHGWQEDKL
# Method in brief: as §1
# ETV3 = target: T12, ETV3 (Homo sapiens, UniProt P41162-2 1-143); details: protein: recombinant; tags: N-terminal GST; dsDNA, one strand shown
# T12 sequence: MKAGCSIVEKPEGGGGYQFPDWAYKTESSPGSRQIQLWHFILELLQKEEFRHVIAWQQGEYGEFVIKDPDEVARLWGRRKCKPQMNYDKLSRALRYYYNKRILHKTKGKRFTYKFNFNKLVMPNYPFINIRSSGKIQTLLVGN
# Method in brief: as §1
# ETV6 = ETV6 (Homo sapiens, UniProt P41212 1-452); details: protein: recombinant; tags: N-terminal GST; dsDNA, one strand shown
# Method in brief: as §1
# Chain of ETV5 (P41161 whole entry): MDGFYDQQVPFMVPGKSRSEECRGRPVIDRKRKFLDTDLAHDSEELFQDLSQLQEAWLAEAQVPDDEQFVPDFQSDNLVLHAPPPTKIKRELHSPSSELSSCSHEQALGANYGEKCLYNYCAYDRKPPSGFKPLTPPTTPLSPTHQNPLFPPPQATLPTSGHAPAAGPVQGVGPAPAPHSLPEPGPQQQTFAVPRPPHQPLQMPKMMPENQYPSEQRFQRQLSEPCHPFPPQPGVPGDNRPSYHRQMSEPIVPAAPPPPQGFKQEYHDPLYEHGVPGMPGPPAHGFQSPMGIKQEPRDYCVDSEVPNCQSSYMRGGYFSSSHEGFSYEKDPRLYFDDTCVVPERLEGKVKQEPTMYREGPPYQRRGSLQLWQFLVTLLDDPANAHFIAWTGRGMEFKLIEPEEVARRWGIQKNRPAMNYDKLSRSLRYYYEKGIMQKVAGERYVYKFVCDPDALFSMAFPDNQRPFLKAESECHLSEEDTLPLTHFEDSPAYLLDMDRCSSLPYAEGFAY
# Chain of ETV1 (P50549 whole entry): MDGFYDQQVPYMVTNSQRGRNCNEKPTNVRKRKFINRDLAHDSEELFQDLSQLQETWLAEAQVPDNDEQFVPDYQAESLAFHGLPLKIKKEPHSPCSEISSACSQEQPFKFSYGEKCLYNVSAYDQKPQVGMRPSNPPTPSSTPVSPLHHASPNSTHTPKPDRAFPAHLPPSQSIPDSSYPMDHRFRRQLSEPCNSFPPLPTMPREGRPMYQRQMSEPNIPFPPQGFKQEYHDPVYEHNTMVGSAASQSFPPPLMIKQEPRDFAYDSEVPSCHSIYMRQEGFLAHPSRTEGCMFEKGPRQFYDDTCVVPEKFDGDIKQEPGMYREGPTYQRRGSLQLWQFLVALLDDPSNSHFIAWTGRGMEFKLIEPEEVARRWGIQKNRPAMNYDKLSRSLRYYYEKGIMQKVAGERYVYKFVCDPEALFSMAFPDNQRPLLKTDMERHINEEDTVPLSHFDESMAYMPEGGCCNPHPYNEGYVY
# Chain of ETV6 (P41212 whole entry): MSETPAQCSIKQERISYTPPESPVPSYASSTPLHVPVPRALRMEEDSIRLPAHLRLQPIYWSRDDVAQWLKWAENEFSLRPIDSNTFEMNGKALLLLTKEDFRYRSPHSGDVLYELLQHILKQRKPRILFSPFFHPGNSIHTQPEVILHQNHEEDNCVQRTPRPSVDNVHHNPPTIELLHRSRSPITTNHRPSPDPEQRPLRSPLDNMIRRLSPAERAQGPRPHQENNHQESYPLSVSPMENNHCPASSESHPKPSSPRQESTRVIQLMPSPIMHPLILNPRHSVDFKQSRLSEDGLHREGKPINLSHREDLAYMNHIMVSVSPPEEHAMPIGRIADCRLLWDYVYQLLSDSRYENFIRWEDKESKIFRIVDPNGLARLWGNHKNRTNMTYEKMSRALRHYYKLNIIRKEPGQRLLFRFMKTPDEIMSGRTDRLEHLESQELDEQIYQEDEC
# Chain of ELF4 (Q99607 whole entry): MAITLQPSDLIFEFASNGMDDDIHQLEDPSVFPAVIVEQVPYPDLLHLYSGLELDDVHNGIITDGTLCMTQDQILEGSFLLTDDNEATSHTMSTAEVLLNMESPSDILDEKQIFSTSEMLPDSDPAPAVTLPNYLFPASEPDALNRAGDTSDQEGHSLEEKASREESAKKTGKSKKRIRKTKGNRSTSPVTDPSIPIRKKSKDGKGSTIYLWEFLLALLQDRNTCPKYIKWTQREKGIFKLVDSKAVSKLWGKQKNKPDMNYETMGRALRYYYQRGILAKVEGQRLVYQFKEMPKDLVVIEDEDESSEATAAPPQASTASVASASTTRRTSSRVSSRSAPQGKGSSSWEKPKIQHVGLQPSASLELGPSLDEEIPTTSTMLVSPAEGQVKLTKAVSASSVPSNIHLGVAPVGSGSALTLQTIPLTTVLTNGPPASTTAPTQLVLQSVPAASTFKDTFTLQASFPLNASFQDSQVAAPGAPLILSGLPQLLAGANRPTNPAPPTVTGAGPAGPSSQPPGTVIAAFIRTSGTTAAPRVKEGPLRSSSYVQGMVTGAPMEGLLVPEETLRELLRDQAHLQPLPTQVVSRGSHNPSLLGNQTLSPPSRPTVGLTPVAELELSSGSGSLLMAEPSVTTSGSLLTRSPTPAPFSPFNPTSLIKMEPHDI
# Chain of CRX (O43186 whole entry): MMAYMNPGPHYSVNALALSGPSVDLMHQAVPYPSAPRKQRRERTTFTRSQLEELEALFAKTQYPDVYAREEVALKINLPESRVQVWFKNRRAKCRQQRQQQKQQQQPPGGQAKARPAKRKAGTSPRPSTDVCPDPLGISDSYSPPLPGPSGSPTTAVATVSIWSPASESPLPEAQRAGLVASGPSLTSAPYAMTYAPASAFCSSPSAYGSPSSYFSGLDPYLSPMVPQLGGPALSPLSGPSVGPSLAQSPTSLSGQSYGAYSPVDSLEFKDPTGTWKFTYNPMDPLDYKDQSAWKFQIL
# Chain of HSF1 (Q00613 whole entry): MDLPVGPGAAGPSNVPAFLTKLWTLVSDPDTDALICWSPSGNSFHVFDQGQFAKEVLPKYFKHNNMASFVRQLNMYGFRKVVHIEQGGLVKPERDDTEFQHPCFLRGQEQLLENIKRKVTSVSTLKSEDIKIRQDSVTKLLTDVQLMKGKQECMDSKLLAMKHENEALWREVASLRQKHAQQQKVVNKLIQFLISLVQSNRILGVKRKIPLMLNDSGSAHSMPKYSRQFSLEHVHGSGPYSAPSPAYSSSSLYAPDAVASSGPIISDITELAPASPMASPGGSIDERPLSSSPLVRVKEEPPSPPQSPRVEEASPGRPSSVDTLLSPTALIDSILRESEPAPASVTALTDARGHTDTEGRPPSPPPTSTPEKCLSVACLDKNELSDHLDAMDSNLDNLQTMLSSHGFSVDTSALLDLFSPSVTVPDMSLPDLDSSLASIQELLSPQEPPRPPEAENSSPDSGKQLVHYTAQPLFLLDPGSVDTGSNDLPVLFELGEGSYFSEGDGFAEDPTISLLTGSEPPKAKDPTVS
sequence,measurement,setting,value
TCTTGA,binding signal,FEV,"1.3 fold enrichment (6-mer frequency, TF over GST control)"
same,binding signal,ETV5,"1.14 fold enrichment (6-mer frequency, TF over GST control)"
same,binding signal,HSF1,"1.61 fold enrichment (6-mer frequency, TF over GST control)"
same,binding signal,SPIC,"1.21 fold enrichment (6-mer frequency, TF over GST control)"
same,binding signal,ELF4,"1.33 fold enrichment (6-mer frequency, TF over GST control)"
same,binding signal,ELK4,"1.4 fold enrichment (6-mer frequency, TF over GST control)"
same,binding signal,ETV2,"1.2 fold enrichment (6-mer frequency, TF over GST control)"
same,binding signal,ELF3,"1.19 fold enrichment (6-mer frequency, TF over GST control)"
same,binding signal,CRX,"1.44 fold enrichment (6-mer frequency, TF over GST control)"
same,binding signal,ETV1,"1.17 fold enrichment (6-mer frequency, TF over GST control)"
same,binding signal,ERF,"1.49 fold enrichment (6-mer frequency, TF over GST control)"
same,binding signal,ETV3L,"1.32 fold enrichment (6-mer frequency, TF over GST control)"
same,binding signal,ETS2,"1.28 fold enrichment (6-mer frequency, TF over GST control)"
same,binding signal,SPDEF,"1.25 fold enrichment (6-mer frequency, TF over GST control)"
same,binding signal,ETV7,"1.22 fold enrichment (6-mer frequency, TF over GST control)"
same,binding signal,ELF5,"1.3 fold enrichment (6-mer frequency, TF over GST control)"
same,binding signal,ETV3,"1.18 fold enrichment (6-mer frequency, TF over GST control)"
same,binding signal,ETV6,"1.24 fold enrichment (6-mer frequency, TF over GST control)"
